Laboratory results from PubChem BioAssay.
Calls of active or inactive are those of the source.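 Rule for the calls, unless noted: active = compound raises GLP1 secretion from the human gut endocrine cells, with no numeric limit stated; inactive = the rest.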

What was measured:
[1] = stimulators of nuclear beta-catenin in C2C12, primary screen, imaging, WNT3A-conditioned medium, mouse C2C12, NPC library (AID 1117326; in the data active = nuclear beta-catenin stimulation mostly above about 4.2%, no sharp cut-off; inactive = mostly below about 10%; note: reference of the scale not given here); settings: stronger effect = higher value
[2] = stimulators of insulin release from INS-1E, primary screen, cell-based, 5 mM glucose, NPC library (AID 1117329;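 active = compound raises insulin release from rat beta cells at 5 mM glucose, no numeric limit stated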; note: reference of the scale not given here); settings: rat INS-1E insulin secretion, at 10 µM, stronger effect = higher value
[3] = growth inhibition of GSK3B-pretreated HCT116 cells – cell-based, CellTiter-Glo, 0.2 to 20 µM (AID 1117336;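 active = compounds lowering colon cancer cell viability after pretreatment blocking the GSK3B kinase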); settings: HCT116 viability after GSK3B inhibitor, at 20 µM, stronger effect = higher value
[4] = inhibition of endothelial tube formation, primary screen, imaging, VEGF stimulated, CD31 staining, tube area, NPC library (AID 1117340;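 active = compound that reduces growth-factor-driven endothelial tube area in a mixed cell culture, no cutoff stated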); settings: VEGF-stimulated ADSC/ECFC co-culture, at 10 µM, stronger effect = higher value
[5] = glucagon-like peptide 1 release enhancers, primary assay, NCI-H716 cell line, NPC library (AID 1117341); settings: NCI-H716 cells, at 10 µM, stronger effect = higher value; note: reference of the scale not given here
[6] = HCT116 colon cancer cell growth inhibition, primary screen, CellTiter-Glo luminescence, NPC library (AID 1117342;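 active = compounds that lower survival of HCT116 colon cancer cells in the luminescence readout, no numeric limit stated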); settings: at 20 µM (top of the series)
[7] = CellTiter-Glo luminescent readout of SW480 viability loss, NPC library primary (AID 1117343;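 active = compounds that lower viability of the colon cancer cells in the luminescence readout, with no numeric limit stated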); settings: CellTiter-Glo luminescence; at 20 µM (top of the series)
[8] = decreased DLD-1 cellular survival, CellTiter-Glo luminescent readout, NPC compound collection, primary HTS (AID 1117346;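 active = compounds that lower survival of DLD-1 colon cancer cells in the luminescence readout, no cutoff given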); settings: DLD-1 viability, CellTiter-Glo luminescence; at 20 µM (top of the series)

SMILES	nuclear beta-catenin stimulation ([1]; at 10 µM)	nuclear beta-catenin stimulation ([1]; stimulation, at 2 µM)	insulin secretion stimulation [2]	viability decrease [3]	tube area decrease [4]	GLP1 secretion stimulation [5]	inhibition of viability [6]	viability decrease (inhibition) [7]	viability decrease (inhibition) [8]
Oc1ccccc1C=NCc1ccccc1	-0.8% (inactive)	-0.6%	-2.2% (inactive)	0.9% (inactive)	-29.7% (inactive)	3.8% (inactive)	0.1% (inactive)	13.6% (inactive)	0.75% (inactive)
CCCCCCCCCCCCCC[N+](C)(C)C	61.2% (active)	7.5%	-0.2% (inactive)	101% (active)	110% (active)	29.7% (active)	101% (active)	122% (active)	103% (active)
Nc1nc(N)c(-c2ccccc2)s1	0.4% (inactive)	2.2%	-2% (inactive)	-1.63% (inactive)	16.7% (inactive)	2.1% (inactive)	10.2% (inactive)	48.5% (inactive)	2.53% (inactive)
Cc1c(C)c2c(c(C)c1OC(=O)CCC(=O)OCCO)CC[C@@](C)(CCC[C@H](C)CCC[C@H](C)CCCC(C)C)O2	0% (inactive)	-0.6%	0.25% (inactive)	116% (active)	17.4% (inactive)	23% (active)	122% (active)	157% (active)	101% (active)
Nc1ccc(O)cc1	18.2% (inactive)	2%	1% (inactive)	99.1% (active)	60.9% (active)	-3.8% (inactive)	99.3% (active)	102% (active)	62.6% (active)
O=S(=O)(O)c1ccc(O)cc1	0.1% (inactive)	2%	-2.6% (inactive)	-3.65% (inactive)	5.3% (inactive)	-0.7% (inactive)	-4% (inactive)	11.5% (inactive)	-5.95% (inactive)
NC[C@@H]1O[C@H](O[C@H]2[C@H](O)[C@H](O[C@H]3[C@@H](O)[C@H](N)C[C@H](N)[C@H]3O[C@H]3O[C@H](CN)[C@H](O)[C@H](O)[C@H]3N)O[C@@H]2CO)[C@@H](N)[C@@H](O)[C@@H]1O	-0.3% (inactive)	0.4%	3.2% (inactive)	-8.9% (inactive)	-22.4% (inactive)	63.5% (active)	9% (inactive)	31.1% (inactive)	5% (active)
C/C(=C(/OCCOc1ccc(Cl)cc1)c1ccc(Cl)cc1Cl)n1ccnc1	3.9% (inactive)	1.3%	-0.7% (inactive)	102% (active)	109% (active)	4.1% (inactive)	102% (active)	143% (active)	105% (active)
O=C(O)Cc1cccc(-c2cc(CCCCCCc3ccc(O[C@H]4O[C@H](CO)[C@@H](O)[C@H](O)[C@@H]4O)c(-c4cccc(CC(=O)O)c4)c3)ccc2O[C@H]2O[C@H](CO)[C@@H](O)[C@H](O)[C@@H]2O)c1	0.7% (inactive)	1.4%	2.3% (inactive)	-12.7% (inactive)	-29% (inactive)	9.5% (inactive)	-26.6% (inactive)	-24.6% (inactive)	-14.9% (inactive)
CCCCCCCCCCOCC(O)CN (centres undefined)	49.7% (active)	-0.2%	4.5% (inactive)	91.1% (active)	65% (active)	-3.3% (inactive)	84.7% (active)	102% (active)	98.4% (active)
CCCCCCCCCCCCCCCCCCNC(=O)OC1CCN(C(=O)OC[C@H](COC(=O)N(Cc2cccc[n+]2CC)C(=O)c2ccccc2OC)OC)CC1	10.2% (inactive)	0.5%	117% (active)	110% (active)	111% (active)	213% (active)	112% (active)	131% (active)	101% (active)
CC1CC(=O)NN=C1c1ccc(NCC(C)(C)NCC(O)COc2cc(Cl)ccc2C#N)cc1 (centres undefined)	-1.8% (inactive)	1.1%	31.3% (active)	-8% (inactive)	11.2% (inactive)	1% (inactive)	23.2% (inactive)	5.4% (inactive)	15.4% (inactive)
OC1(c2ccc(Cl)cc2)CCNCC1	-0.1% (inactive)	-1.2%	6.1% (inactive)	13.1% (inactive)	7.8% (inactive)	1.3% (inactive)	23.2% (inactive)	30.5% (inactive)	8.8% (inactive)
CCCC(=O)O[C@]1(C(=O)CCl)[C@@H](C)C[C@H]2[C@@H]3CCC4=CC(=O)C=C[C@]4(C)[C@@]3(F)C(=O)C[C@@]21C	3.8% (inactive)	-0.1%	3% (inactive)	0.4% (inactive)	36.7% (inactive)	-0.4% (inactive)	70.5% (active)	99.8% (active)	47% (inactive)
C/C(=N/NC(=O)c1ccncc1)C(=O)O	-0.8% (inactive)	-0.3%	-0.8% (inactive)	-23.6% (inactive)	-6.8% (inactive)	-2.8% (inactive)	-1.23% (inactive)	17.4% (inactive)	4.2% (inactive)
CCCCCCCC/C=C/C(=O)O	1.3% (inactive)	0.6%	1.9% (inactive)	-52.2% (inactive)	-10.1% (inactive)	-3.8% (inactive)	5.93% (inactive)	85.3% (active)	45% (inactive)
